This is a sample that favours compounds with a hit; in the whole collection about 1.2% have one here.
RGS16-Gao HTS = modulates binding between human RGS16 and Galphao; O15492+P09471; bead-based flow cytometry RGS16-Galphao binding, fluorescence; actives lie on both sides; binding response (% of control), % at 10 µM; 220,000 compounds, 0.38% hits;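 also: Galphao activated by GDP with aluminum fluoride before binding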
Target sequence (O15492 whole entry, looked up): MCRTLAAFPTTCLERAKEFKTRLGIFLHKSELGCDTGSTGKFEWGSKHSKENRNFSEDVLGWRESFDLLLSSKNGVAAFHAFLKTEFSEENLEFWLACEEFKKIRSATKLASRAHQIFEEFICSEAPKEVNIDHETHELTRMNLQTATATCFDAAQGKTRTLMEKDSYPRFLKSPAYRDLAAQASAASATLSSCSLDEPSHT
Target sequence (P09471 whole entry, looked up): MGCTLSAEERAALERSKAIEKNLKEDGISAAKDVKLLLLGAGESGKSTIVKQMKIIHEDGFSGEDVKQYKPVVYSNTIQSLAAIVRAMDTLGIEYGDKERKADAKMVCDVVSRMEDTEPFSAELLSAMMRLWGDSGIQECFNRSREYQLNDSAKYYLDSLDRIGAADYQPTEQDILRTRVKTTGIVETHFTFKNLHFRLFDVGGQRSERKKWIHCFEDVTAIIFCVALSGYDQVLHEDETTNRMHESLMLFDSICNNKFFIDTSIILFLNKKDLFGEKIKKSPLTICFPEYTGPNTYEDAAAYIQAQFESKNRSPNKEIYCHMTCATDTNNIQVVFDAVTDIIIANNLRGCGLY
GSH bead fluor = compound fluoresces at 488/530 nm on GSH beads | GSH beads flow cytometry, compound fluorescence 488/530 nm; hits give high values | fluorescence (KMESF) at 10 µM | 190,000 compounds, 0.25% hits | AID 1776; in the data active = fluorescence above about 89;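 also: glutathione beads carrying GST-tagged Bcl family fusion proteins plus one bare bead set; values are compound well signal with DMSO vehicle wells as background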
RGS7-Gao reg = regulators of human RGS7-Galphao interaction. P09471. Multiplexed bead flow cytometry, RGS7-Galphao binding; actives lie on both sides. binding response (% of control), % at 10 µM. 220,000 compounds, 0.35% hits. AID 1439; in the data active = binding response below about 49% or above about 150%; inconclusive = no clear call, values can overlap the other calls; inactive = in between;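 also: fluorescent Galphao held in activated GDP-AlF4 state binding bead-coupled RGS7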
Target sequence (P09471 whole entry, looked up): as above
RGS4-Gao reg = modulates binding of RGS4 to human Galphao; P09471; Multiplexed bead flow cytometry; actives lie on both sides; binding response (% of control), % at 10 µM; 220,000 compounds, 0.33% hits; AID 1415; in the data active = binding response below about 49% or above about 150%; inactive = in between;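 also: fluorescent Galphao activated with aluminum fluoride binding bead-coupled RGS4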
RGS8-Gao reg = regulators of human RGS8-Galphao interaction; response (percent of control binding), % at 10 µM; AID 1423; multiplexed bead flow cytometry, RGS8-Galphao binding; actives lie on both sides; 220,000 compounds, 0.34% hits; in the data active = response below about 60% or above about 140%; inactive = in between;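 also: Galphao activated as the GDP aluminium fluoride complex binding bead-coupled RGS8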
Avidin fluor = avidin bead compound fluorescence profile; Avidin beads, compound fluorescence 488/530 nm, flow cytometry; hits give high values; fluorescence (KMESF) at 10 µM; 220,000 compounds, 0.38% hits; in the data active = fluorescence above about 47
RGS4-Gao HTS = modulates binding between human RGS4 and Galphao; shares compounds with RGS16-Gao HTS; multiplexed bead flow cytometry, RGS–Galpha-o binding; RGS4–Galpha-o binding response, % at 10 µM; 1,600 compounds, 99% hits;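 also: fluorescently labeled Galpha-o bound to GDP with aluminium fluoride binding biotinylated RGS beads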
Avidin counter = biotin-avidin bead binding disruption counter-screen | AID 1783 | 1,700 tested, under 10 active | inhibition, % at 10 µM | shares compounds with RGS16-Gao HTS | streptavidin beads, fluorescein-biotin binding, flow cytometry;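 active = inhibition above 50%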;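 also: median green fluorescence of gated singlet beads compared with DMSO control wells; 0% = DMSO wells and 100% = complete loss of bead fluorescence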
RGS8-Gao confirm = RGS8-Galphao interaction regulation, single point confirmation | binding response (% of control), % at 10 µM | 1,700 compounds, 3% hits | shares compounds with RGS16-Gao HTS | bead-based flow cytometry RGS8-Galphao binding, fluorescence; actives lie on both sides | AID 1836; in the data active = binding response below about 72% or above about 130%; inactive = in between;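 also: Galphao activated as GDP AlF4 complex before binding bead RGS8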
RGS7-Gao single = confirmation of regulators of human RGS7-Galphao interaction | shares compounds with RGS16-Gao HTS | bead-based flow cytometry RGS7-Galphao binding; actives lie on both sides | response (percent of control binding), % at 10 µM | 1,700 compounds, 7.8% hits; in the data active = response below about 75% or above about 130%; inactive = in between;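 also: fluorescent Galphao activated with GDP and aluminum fluoride binding bead-coupled RGS7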
RGS16-Gao conf = RGS16-Galphao interaction regulation, single point confirmation | shares compounds with RGS16-Gao HTS | bead-based flow cytometry, RGS16-Galphao binding; actives lie on both sides | response (% of control binding), % at 10 µM | 1,700 compounds, 4% hits | AID 1838; in the data active = response below about 74% or above about 130%; inactive = in between;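 also: Galphao activated as the GDP aluminium fluoride complex binding bead-coupled RGS16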
RGS4-Gao single = confirmation of regulators of human RGS4-Galphao interaction; shares compounds with RGS16-Gao HTS; binding response (% of control), % at 10 µM; 1,700 compounds, 4% hits; RGS4-Galphao binding, multiplexed bead flow cytometry; actives lie on both sides; AID 1840; in the data active = binding response below about 74% or above about 130%; inactive = in between
RGS19-Gao single = RGS19-Galphao interaction regulation, single point confirmation; shares compounds with RGS16-Gao HTS; bead-based flow cytometry RGS19-Galphao binding; actives lie on both sides; response (percent of control binding), % at 10 µM; 1,700 compounds, 5% hits; AID 1841; in the data active = response below about 50% or above about 160%; inactive = in between;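 also: 100% = no compound control and 0% = blank background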
An asterisk follows results filed as active; [ ] = another dose, or the depositor's remark. Unless noted, no rule for the calls is given here.

Screening c1ccc2c(c1)[nH]c1cnccc12 returned RGS16-Gao HTS 109, GSH bead fluor 20, RGS7-Gao reg 105, RGS4-Gao reg 101, RGS8-Gao reg 105 and Avidin fluor 10.
For O=P(Oc1ccccc1)(Oc1ccccc1)C(Nc1ccccc1)c1ccccc1 (configuration not stated) the results were RGS16-Gao HTS 12, GSH bead fluor 9, RGS7-Gao reg 68, RGS4-Gao reg 68, RGS8-Gao reg 53*, Avidin fluor 2, RGS4-Gao HTS 68*, Avidin counter 0, RGS8-Gao confirm 100, RGS7-Gao single 99, RGS16-Gao conf 103, RGS4-Gao single 100 and RGS19-Gao single 98.
For CC(=NCCCN1CCOCC1)c1c(O)[nH]c(=O)[nH]c1=O the results were RGS16-Gao HTS 105, GSH bead fluor 36, RGS7-Gao reg 102, RGS4-Gao reg 100, RGS8-Gao reg 103 and Avidin fluor 10.
Screening OC(Cn1c2ccccc2c2ccccc21)C[n+]1cccc2ccccc21 (configuration not stated) returned RGS16-Gao HTS 102, GSH bead fluor 49, RGS7-Gao reg 154*[activator], RGS4-Gao reg 123, RGS8-Gao reg 97, Avidin fluor 78*, RGS4-Gao HTS 123*, Avidin counter -2, RGS8-Gao confirm 102, RGS7-Gao single 141*[activator], RGS16-Gao conf 103, RGS4-Gao single 132*[activator] and RGS19-Gao single 199*[activator].
Screening CC(=O)N1CC(=O)Nc2ccc(Cl)cc2C1c1ccc(F)cc1 (configuration not stated) returned RGS16-Gao HTS 11*, GSH bead fluor 12, RGS7-Gao reg 19*, RGS4-Gao reg 25*, RGS8-Gao reg 15*, Avidin fluor 2, Avidin counter 0, RGS8-Gao confirm 101, RGS7-Gao single 100, RGS16-Gao conf 100, RGS4-Gao single 101 and RGS19-Gao single 99.
For CCCCCCC[n+]1ccc(-c2cc[n+](CCCCCCC)cc2)cc1 the results were RGS16-Gao HTS 13*, GSH bead fluor 9, RGS7-Gao reg 107, RGS4-Gao reg 115, RGS8-Gao reg 79, Avidin fluor 3, RGS4-Gao HTS 115*, Avidin counter 1, RGS8-Gao confirm 107, RGS7-Gao single 102, RGS16-Gao conf 107, RGS4-Gao single 103 and RGS19-Gao single 102.
`COCCNC(=O)CN1C(=O)CN=C(c2ccccc2)c2ccccc21` gave RGS16-Gao HTS 100, RGS7-Gao reg inconclusive, RGS4-Gao reg 102, RGS8-Gao reg 103 and Avidin fluor 9.
Screening COP(=O)(NC(=O)C(Cl)(Cl)Cl)OC returned RGS16-Gao HTS 107, RGS7-Gao reg inconclusive, RGS4-Gao reg 116, RGS8-Gao reg 107 and Avidin fluor 81*.
Screening CC(=NCC1CCCO1)c1c(O)n(C)c(=O)n(C)c1=O (configuration not stated) returned RGS16-Gao HTS -18*, GSH bead fluor 10, RGS7-Gao reg 31*, RGS4-Gao reg -9.3*, RGS8-Gao reg 54*, Avidin fluor 7, Avidin counter -1, RGS8-Gao confirm 101, RGS7-Gao single 92, RGS16-Gao conf 99, RGS4-Gao single 98 and RGS19-Gao single 96.
O=c1[nH]c(=O)n(Cc2ccc(F)cc2)c(O)c1C=NCCCn1ccnc1 was read as RGS16-Gao HTS 99, GSH bead fluor 17, RGS7-Gao reg 97, RGS4-Gao reg 98, RGS8-Gao reg 102 and Avidin fluor 37.
For CC(Cc1ccccc1)[n+]1cc(/N=C(\[O-])Nc2ccccc2)on1 (configuration not stated) the results were RGS16-Gao HTS 103, GSH bead fluor 26, RGS7-Gao reg 110, RGS4-Gao reg 102, RGS8-Gao reg 102 and Avidin fluor 57*.
CN(C)C(=O)Nc1cccc(OC(=O)N(C)C)c1 was read as RGS16-Gao HTS 108, GSH bead fluor 22, RGS7-Gao reg 281*[activator], RGS4-Gao reg 126, RGS8-Gao reg 99, Avidin fluor 178*, RGS4-Gao HTS 126*, Avidin counter 0, RGS8-Gao confirm 98, RGS7-Gao single 99, RGS16-Gao conf 101, RGS4-Gao single 101 and RGS19-Gao single 101.
Screening C=CCN1CC[C@]23c4c5ccc(O)c4O[C@H]2C(=O)CC[C@@]3(O)[C@H]1C5 returned RGS16-Gao HTS 54, GSH bead fluor 14, RGS7-Gao reg 34*, RGS4-Gao reg 48*, RGS8-Gao reg 57*, Avidin fluor 5, Avidin counter 0, RGS8-Gao confirm 101, RGS7-Gao single 104, RGS16-Gao conf 101, RGS4-Gao single 100 and RGS19-Gao single 107.
For CCC(=O)N1CC(=O)Nc2ccc(Cl)cc2C1c1ccc(F)cc1 (configuration not stated) the results were RGS16-Gao HTS 105, GSH bead fluor 33, RGS7-Gao reg 101, RGS4-Gao reg 105, RGS8-Gao reg 101 and Avidin fluor 14.
Screening Cc1ccc(OCC(=O)N2CCN(Cc3ccc([N+](=O)[O-])cc3)CC2)cc1 returned RGS16-Gao HTS 96, RGS7-Gao reg inconclusive, RGS4-Gao reg 97, RGS8-Gao reg 95 and Avidin fluor 10.
For COC(=O)C1=C(N)Oc2cc(C)oc(=O)c2C12C(=O)Nc1ccccc12 (configuration not stated) the results were RGS16-Gao HTS 152, GSH bead fluor 11, RGS7-Gao reg 105, RGS4-Gao reg 108, RGS8-Gao reg 119 and Avidin fluor 21.
For CCOP(=O)(OCC)c1cccc(O)c1 the results were RGS16-Gao HTS 100, GSH bead fluor 14, RGS7-Gao reg 101, RGS4-Gao reg 105, RGS8-Gao reg 103 and Avidin fluor 8.
